# Pol kappa inh-1: qHTS for Inhibitors of Polymerase Kappa | DNA polymerase kappa (Homo sapiens), Q9UBT6 | purified Pol kappa, fluorescent DNA synthesis assay, 10 min | Potency, µM (titrated, usually from 107 µM), inactives show at the top dose activity, negative = inhibition, usual class: inhibitors | actives 0.53% (n = 400,000); also: potency is read from the fitted curve at half-maximal effect; % is scaled to controls: 0 for no effect and ±100 for the full control effect
#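 Activity was followed as the change in fluorescence between reads at 0 and 10 min after starting the reaction with 50 nM substrate. Beforehand, 10 nM polymerase had been preincubated with compound for 15 min at room temperature.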
# Pol iota inh: qHTS for Inhibitors of Polymerase Iota; DNA polymerase iota (Homo sapiens), Q9UNA4; Pol iota fluorescent replication assay, 10 min; Potency, µM (series often up to 115 µM), without a hit: at the top dose activity, negative = inhibition, actives largely listed as inhibitors; actives 1% (n = 390,000); also: potency is read from the fitted curve at half-maximal effect
# Target sequence (Q9UNA4 whole entry, looked up): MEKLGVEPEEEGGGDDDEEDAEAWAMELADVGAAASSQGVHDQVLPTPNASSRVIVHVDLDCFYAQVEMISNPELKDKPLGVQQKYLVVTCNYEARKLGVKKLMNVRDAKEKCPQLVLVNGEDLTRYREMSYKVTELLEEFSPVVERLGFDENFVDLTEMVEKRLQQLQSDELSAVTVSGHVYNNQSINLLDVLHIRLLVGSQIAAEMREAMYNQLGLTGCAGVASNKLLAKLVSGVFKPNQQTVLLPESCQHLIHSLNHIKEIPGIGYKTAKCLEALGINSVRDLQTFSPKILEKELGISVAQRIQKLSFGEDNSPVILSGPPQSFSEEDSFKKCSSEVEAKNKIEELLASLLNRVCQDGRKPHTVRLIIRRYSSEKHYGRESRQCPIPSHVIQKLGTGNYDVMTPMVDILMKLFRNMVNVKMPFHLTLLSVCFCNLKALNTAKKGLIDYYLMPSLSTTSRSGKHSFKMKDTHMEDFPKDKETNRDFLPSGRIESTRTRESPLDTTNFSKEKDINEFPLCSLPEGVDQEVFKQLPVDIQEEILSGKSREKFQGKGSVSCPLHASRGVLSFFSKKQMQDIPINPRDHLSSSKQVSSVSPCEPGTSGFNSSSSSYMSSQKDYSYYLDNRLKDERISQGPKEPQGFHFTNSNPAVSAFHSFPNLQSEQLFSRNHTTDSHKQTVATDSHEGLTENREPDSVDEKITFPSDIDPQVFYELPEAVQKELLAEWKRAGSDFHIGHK
#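 Fluorescent replication assay read twice, at 0 min and 10 min after adding 50 nM (final) substrate. Enzyme (10 nM) and compounds were first incubated 15 min at room temperature; enzyme-free buffer wells were negative controls.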
# Pol eta inh-1: qHTS for Inhibitors of Polymerase Eta; Potency, µM (highest dose often 114 µM), for the others: at the top dose activity change, negative = inhibition, hits mostly inhibitors; recombinant Pol eta, fluorescent DNA replication assay; DNA polymerase eta (Homo sapiens), Q9Y253; actives 1.2% (n = 390,000); also: potency is read from the fitted curve at half-maximal effect; % is scaled to controls: 0 for no effect and ±100 for the full control effect
#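 Fluorescent replication assay: 50 nM final substrate added after a 15 min room-temperature compound preincubation with 10 nM enzyme. Signal taken at 0 min and again at 10 min.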
# ALOX12 inh: Primary qHTS assay for inhibitors of human arachidonate 12S-lipoxygenase (ALOX12): Round 2 | Polyunsaturated fatty acid lipoxygenase ALOX12 (Homo sapiens), P18054 | purified 12hLO, xylenol orange hydroperoxide absorbance | Potency, µM (titrated, usually from 108 µM), for the others: at the highest dose activity change, negative = inhibition, actives largely listed as inhibitors | actives 1.1% (n = 580,000) | AID 1671190, 2021; also: potency is read from the fitted curve at half-maximal effect; % is scaled to controls: 0 for no effect and ±100 for the full control effect
#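 Hydroperoxide product was detected by ferrous iron/xylenol orange as the 573 to 405 nm absorbance ratio. Arachidonic acid at 40 uM (final) was turned over for 30 min at room temperature by 150 nM human 12hLO, pH 7.0 Hepes buffer, after 15 min compound preincubation.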
# PI5P4Ka inh: qHTS for Inhibitors of phosphatidylinositol 5-phosphate 4-kinase (PI5P4K); Phosphatidylinositol 5-phosphate 4-kinase type-2 alpha (Homo sapiens), P48426; PI5P4Kalpha enzyme, ADP-Glo luminescence, 60 min; active compounds read low; max response, %; actives 1.2% (n = 330,000); AID 652105, 2013; active = max response of -50% or lower; inconclusive = between -30% and -50%; inactive = -30% or higher; also: value at the top dose of about 77 µM; % is scaled to controls: 0 for no effect and ±100 for the full control effect
#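 Compounds were pin-transferred onto PI5P4Kalpha and substrate in HEPES pH 7.4 buffer with EGTA, CHAPS and 5% DMSO. ATP (5 microM final) started the reaction, which ran 60 minutes at room temperature before ADP-Glo detection.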
# POLB inh: qHTS Assay for Inhibitors of DNA Polymerase Beta | Pol beta primer extension/strand displacement, fluorescence kinetic | actives 1.3% (n = 340,000) | Potency, µM (doses to about 114 µM), for inactives: at the highest dose activity change, negative = inhibition, actives largely listed as inhibitors; also: potency is read from the fitted curve at half-maximal effect; % is scaled to controls: 0 for no effect and ±100 for the full control effect
#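 Pol beta (10 nM) and compounds were preincubated 15 min at room temperature, then 50 nM substrate (final) started primer extension/strand displacement. Reads were taken at 0 and 10 min; concentration-response data were fitted to a four-parameter Hill equation.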
# GALK confirm: Confirmation Assay for Inhibitors of Human Galactokinase (GALK). shares compounds with Pol eta inh-1. Potency, µM (top dose mostly 115 µM), inactives show at the highest dose activity, negative = inhibition, actives largely listed as inhibitors. AID 2015, 2009. purified GALK, Kinase-Glo ATP depletion luminescence. actives 70% (n = 150)
# Redox cycling: Confirmatory Assay for Inhibitors of Human Galactokinase (GALK): Phenol-HRP redox assay counterscreen | shares compounds with Pol eta inh-1 | Phenol red-HRP H2O2 redox cycling, absorbance 600 nm | Potency, µM (highest dose often 115 µM), inactives show at the top dose activity change, negative = H2O2 signal, actives largely listed as inhibitors | actives 40% (n = 150)
# HEK293 tox: Secondary Assay for Inhibitors of Human Galactokinase (GALK): HEK-293 Cell Viability Assay. shares compounds with Pol eta inh-1. HEK-293 viability, ATP luminescence (CellTiter-Glo), 24/48 h. Potency, µM (doses to about 46.1 µM), without a hit: top-dose activity change, negative = cytotoxicity, most hits filed as inhibitors. actives 10% (n = 170). AID 2547, 2010; also: potency is read from the fitted curve at half-maximal effect; % is scaled to controls: 0 for no effect and ±100 for the full control effect
# Pol kappa inh-2: qHTS for Inhibitors of Polymerase Kappa: Confirmatory Assay for Cherry-picked Compounds. shares compounds with Pol eta inh-1. purified Pol-kappa, fluorescent strand-displacement substrate. Potency, µM, hits mostly inhibitors. actives 76% (n = 920); also: potency is read from the fitted curve at half-maximal effect
# Pol eta inh-2: qHTS for Inhibitors of Polymerase Eta: Confirmatory Assay for Cherry-picked Compounds. shares compounds with Pol eta inh-1. Pol eta primer extension, TAMRA/BHQ fluorescence, 10 min. Potency, µM, hits mostly inhibitors. actives 64% (n = 2,600); also: potency is read from the fitted curve at half-maximal effect
# Active calls of the source: *; ? = inconclusive; nt = no result shown; ! = a repeat was not active; [ ] = remark or other dose. A selection: hits, their analogues and other compounds. The true share with any hit is near 2.9%. Unless noted, calls follow the shape of the dose curve; as a rule, active = well fitted curve in the direction sought with a large enough effect; inconclusive = small, poorly fitted or top-dose-only effect, or another doubt; inactive = no such curve, though single readings can be large; an effect the other way counts as inactive or inconclusive.
SMILES,Pol kappa inh-1,Pol iota inh,Pol eta inh-1,ALOX12 inh,PI5P4Ka inh,POLB inh,Pol kappa inh-2,Pol eta inh-2,others
CC(/C=C/c1ccc(Cl)o1)=C\C(=O)O,-26%,?,22µM*,?,-19,32µM*,nt,48*,
O=C(/C=C/c1ccc([N+](=O)[O-])cc1)Nc1cccc(C(=O)Nc2ccccc2C(=O)O)c1,-15%,?,28µM*,?,-66*,?,nt,24*,
CN(C)Cc1c(O)ccc2c3c(c(=O)oc12)CCCCC3,0%,8%,7%,8%,1,-12%,nt,nt,
CCn1c(C)cc(/C=C2/SC(=S)NC2=O)c1C,-10%,15%,-2%,-16%,-7,1%,nt,nt,
Cc1noc(NS(=O)(=O)c2ccc(NC(=O)c3ccoc3C)cc2)c1C,?,40µM*,10µM*,0%,4,?,nt,?,
COc1ccc(OC)c(CCNC(=O)c2ccc3c(=O)[nH]c4c(C(=O)NC(C)C)sc(=S)n4c3c2)c1,-16%,-13%,16µM*,?,-6,8%,nt,43*,
CN(C)C(=S)SCC(=O)NCCNC(=O)CSC(=S)N(C)C,nt,nt,nt,-1%,nt,nt,nt,nt,
CCCc1nc2ccccc2c(C(=O)OCC(=O)NCC(F)(F)F)c1CC,nt,nt,nt,0%,nt,nt,nt,nt,
O=Cc1ccc(-c2cccc(C(=O)O)c2)o1,?,?,10µM*,-2%,-20,?,nt,48*,
O=C1Nc2ccccc2SC(c2ccccc2)C1O (centres undefined),79µM*,?,2.8µM*,13µM*,-82*,22µM*,nt,?,
COc1ccc(OCCn2nnc3sc4c(c3c2=O)CCCC4)cc1,?,71µM*,nt,-26%,nt,11µM*,?,?,
COc1cc(NC(=O)c2ccc3c(SCC(=O)O)c4c(nc3c2)CCCC4)cc(OC)c1OC,?,?,-7%,-18%,4,?,nt,nt,
O=C(NCCc1ccccc1)c1ccc2c(=O)[nH]c3c(C(=O)NCC4CCCO4)sc(=S)n3c2c1 (centres undefined),?,?,-7%,?,-11,14%,nt,nt,GALK confirm=38µM*;Redox cycling=-1%;HEK293 tox=9%
CCOC(=O)C1CCC(CNC(=O)N2CCCC2c2ccccc2C)CC1 (centres undefined),nt,nt,nt,-31%,nt,nt,nt,nt,
COc1ccc(-c2cc(C(=O)NC3CC3)c3c(C4CCNC4)noc3n2)cc1 (centres undefined),nt,nt,nt,6%[6.33 µM],nt,nt,nt,nt,
C=CCOCCN1C(=O)C2C3C=CC(C2C1=O)C1C2C(=O)N(CCOCC=C)C(=O)C2C31 (centres undefined),?,28µM*,20µM*,-3%,-2,?,nt,67*,
CCc1ccc(NS(=O)(=O)c2ccc3[nH]cc(C(=O)N4CCCCC4)c(=O)c3c2)cc1,-42%,?,?,-19%,2,?,nt,?,
C/C(N)=C(/C#N)C(=O)COC(=O)C1Cc2ccccc2CN1S(C)(=O)=O (centres undefined),?,22µM*,20µM*,-10%,-59*!,40µM*,nt,67*,
O=C(NCCc1ccc(Cl)cc1)c1nc(-c2cccnc2)c2ccccn12,nt,nt,nt,67%,nt,nt,nt,nt,
COc1ccc(-c2nc(CN3CCC(CO)CC3)c(C)o2)c2ccccc12,nt,nt,nt,-13%,nt,nt,nt,nt,
Cc1cc(C)n2cnnc2n1,11%,15%,-6%,75%,0,-11%,nt,nt,
CCc1ccc(N2CC(C(=O)OCc3nc4ccsc4c(=O)[nH]3)CC2=O)cc1 (centres undefined),79µM*,?,40µM*,-10%,-28,nt,nt,67*,
CCCCn1c(C)cc2c(c1=O)C1O[C@](c3ccsc3)(Cc3cc(OC)c(OC)cc31)O2,nt,nt,nt,nt,nt,3%[22.9 µM],nt,nt,
Cc1ccc(C(=O)N/C(=C\c2ccc(C)o2)C(=O)O)cc1,?,-22%,32µM*,-25%,-3,?,nt,?,
Cc1ccc(C)c(NC(=O)Cn2cnc3c(oc4ccccc43)c2=O)c1,-3%,29%,?,-15%,6,35%,67*,nt,
Cc1cc(C(=O)COC(=O)Cc2n[nH]c(=O)c3ccccc23)c(C)n1CC1CCCO1 (centres undefined),nt,nt,nt,-7%,nt,nt,nt,nt,
C=CCOc1ccccc1/C=c1\sc2nc(=O)c(C)nn2c1=O,50µM*,10µM*,28µM*,?,nt,25µM*,38*,21*,
Cc1cc(N)c2cc(NC(=O)/C=C/c3ccccc3Cl)ccc2n1,-25%,48%,?,nt,?,50µM*,nt,67*,
